Test results published in PubChem BioAssay (NCI).
About 79,000 compounds went through this panel and 15% of them were active in at least one assay; those are over-represented in the sample as a whole. Unmarked numbers belong to inactive results. Activity calls are given as the source filed them. Rule as the data show it: active = growth inhibition above about 70%; inactive = the rest.

Legend:
[1] = NCI Yeast Anticancer Drug Screen. Data for the rad50 strain (AID 155);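 also: 0% = growth of vehicle-only cultures of the same strain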; settings: S. cerevisiae rad50 strain growth inhibition, hits give high values
In short: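 Yeast carrying a defined DNA repair defect were exposed to test compounds, and growth was compared with vehicle-treated controls to give percent inhibition.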

[2] = NCI Yeast Anticancer Drug Screen. Data for the mec2-1 strain (AID 157); settings: S. cerevisiae mec2-1 strain, hits give high values
In short: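 Strain: mec2-1 (DNA repair/cell cycle alteration). Compound exposure, then growth measured; inhibition expressed relative to vehicle.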

[3] = NCI Yeast Anticancer Drug Screen. Data for the sgs1 mgt1 strain (AID 161);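 also: 0% = growth of cultures given vehicle only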; settings: S. cerevisiae sgs1 mgt1 strain, hits give high values
In short: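 Genetically altered yeast, compound exposure, growth inhibition relative to vehicle.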

[4] = NCI Yeast Anticancer Drug Screen. Data for the cln2 rad14 strain (AID 165);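 also: 0% = growth equal to vehicle treated cultures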; settings: S. cerevisiae cln2 rad14 strain, hits give high values
In short: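 Compounds are applied to the cln2 rad14 yeast strain, and growth is then compared with that of vehicle-treated cultures to give inhibition.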

[5] = NCI Yeast Anticancer Drug Screen. Data for the bub3 strain (AID 167); settings: S. cerevisiae bub3 mutant strain, hits give high values
In short: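 Compounds were applied to a genetically altered yeast strain carrying a cell-cycle control defect. Growth inhibition was scored against vehicle-treated controls.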

[6] = NCI Yeast Anticancer Drug Screen. Data for the mlh1 rad18 strain (AID 175); settings: S. cerevisiae mlh1 rad18 strain growth inhibition, hits give high values
In short: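 Read-out is yeast growth inhibition, calculated against vehicle-only controls. The compound was applied to a strain engineered with DNA damage repair alterations.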

[7] = at 5.0 µM (retest, dose inferred, filed as 0.5)
[8] = at 50.0 µM (retest, dose inferred, filed as 5.0)

| SMILES | growth inhibition [1, 7] | growth inhibition [1, 8] | growth inhibition ([1]; at 50.0 µM) | growth inhibition [2, 7] | growth inhibition [2, 8] | growth inhibition ([2]; at 50.0 µM) | growth inhibition [3, 7] | growth inhibition [3, 8] | growth inhibition ([3]; at 50.0 µM) | growth inhibition [4, 7] [%] | growth inhibition [4, 8] | growth inhibition ([4]; at 50.0 µM) | growth inhibition [5, 7] [%] | growth inhibition [5, 8] | growth inhibition ([5]; at 50.0 µM) | growth inhibition [6, 7] | growth inhibition [6, 8] | growth inhibition ([6]; at 50.0 µM) |
| --- | --- | --- | --- | --- | --- | --- | --- | --- | --- | --- | --- | --- | --- | --- | --- | --- | --- | --- |
| CN(C)CCCNc1ccc(O)c2sc3ccccc3c(=O)c12 | 4% | 14% | 69.7% | -5% | 33% | 34.6% | -5% | 20% | 63.6% | -3 | -11% | 15.6% | 5 | 25% | 24.4% | – | – | – |
| CC(C(=O)O)c1cn(Cc2ccccc2)c2ccccc12 (stereo not given) | -2% | 61% | 4.65% | 6% | 58% | 43.2% | -28% | 36% | 31.4% | 6 | 85% (active) | -8.85% | 21 | 80% (active) | -43.8% | 6% | 34% | 38.9% |
| CCN(CC)C(=O)C1(OC(C)=O)CCCCC1 | 0% | 0% | -2.4% | -21% | -1% | -5.65% | 0% | -2% | 9.9% | 3 | 0% | 36.8% | -6 | -2% | 2.1% | 1% | 0% | -80.8% |
| Cc1ccc(/C=C2\CCCc3ccccc3C2=O)cc1 | 0% | 7% | 51.3% | 7% | 23% | 7.9% | 8% | 33% | 55.8% | -11 | -11% | 11.3% | – | – | – | – | – | – |
| COC(=O)c1ccccc1N=NN(C)CC1OC2OC(C)(C)OC2C1OC (stereo not given) | 10% | 69% | 71.2% (active) | 17% | 27% | 43.2% | 1% | 36% | 74.1% (active) | -3 | 20% | -0.8% | 0 | 44% | 32.6% | – | – | – |
| COC(=O)c1nc2ccc([N+](=O)[O-])cc2n1O | -154% | -155% | 2.25% | -54% | -59% | 19.8% | -60% | -70% | 2.95% | -53 | -60% | 36% | -68 | -80% | 4.8% | -116% | -111% | 4.3% |
| Clc1ccc(/C=C\c2ccncc2)cc1 | 3% | 58% | 48.2% | 4% | 51% | 44.9% | 4% | 59% | 29.1% | 1 | 7% | 29.7% | 4 | 39% | 30% | -1% | 32% | 62% |
| Cc1ccccc1[P+](C)(c1ccccc1C)c1ccccc1C | 56% | 85% (active) | 81% (active) | 18% | 78% (active) | 69.7% | 31% | 89% (active) | 82.2% (active) | 2 | 48% | 29.1% | 27 | 85% (active) | 82.8% (active) | 34% | 84% (active) | 71.8% (active) |
| CC(C)SCC1CO1 (stereo not given) | -1% | 1% | -19.6% | -1% | -4% | 3.9% | -1% | 1% | 18.1% | 2 | -11% | 47.5% | 0 | -9% | -6.55% | -1% | -5% | -3.5% |
| O=C1NC2(C=Cc3c(ccc4ccccc34)O2)Oc2ccccc21 (stereo not given) | -12% | -8% | 44.5% | -16% | -7% | 10% | 6% | 11% | 34% | 31 | 48% | 24.4% | 4 | -8% | 7.65% | -3% | 3% | 62% |
| CCOC1(OCC)Oc2c(Cl)c(Cl)c(Cl)c(Cl)c2OC1(OCC)OCC | 11% | 97% (active) | 98.3% (active) | 13% | 98% (active) | 98.9% (active) | 12% | 96% (active) | 98.5% (active) | 16 | 97% (active) | 97.4% (active) | 13 | 97% (active) | 98% (active) | 14% | 96% (active) | 98.7% (active) |
| Cc1cc(Cl)ccc1OCC(=O)Oc1c(Cl)c(Cl)c(Cl)c(Cl)c1Cl | 7% | 36% | 65.8% | 8% | 13% | 73% (active) | 0% | 42% | 67.6% | -12 | 33% | 42.8% | -6 | 19% | 68.9% | 7% | 50% | 76% (active) |
| CSc1nc(NN)cc(-c2ccccc2)n1 | 0% | 23% | 12.5% | 24% | 19% | 50.3% | 0% | 57% | 56.7% | 2 | -2% | 3.1% | -3 | 68% | 81.2% (active) | -1% | 54% | 79.3% (active) |
| C/C(=N\NC(=S)NCc1ccccc1)c1nccnc1C | 23% | 98% (active) | 90.9% (active) | 19% | 99% (active) | 89% (active) | 35% | 99% (active) | 82.9% (active) | 35 | 98% (active) | 85.9% (active) | 52 | 99% (active) | 83.3% (active) | 27% | 98% (active) | 91.7% (active) |
| COc1ccc2c(c1)CC[C@@H]1[C@@H]2CC[C@]2(C)/C(=N/OCCN3CCCCC3)CC[C@@H]12 | 60% | 97% (active) | 76.3% (active) | 56% | 98% (active) | 71.2% (active) | 33% | 97% (active) | 86.8% (active) | 20 | 96% (active) | 78.7% (active) | 33 | 98% (active) | 79.8% (active) | 80% (active) | 98% (active) | 83% (active) |
| O=C(O)C(O)C(O)C(O)C(O)c1nc2ccccc2s1 (stereo not given) | 13% | 98% (active) | 98.6% (active) | 13% | 99% (active) | 98.7% (active) | 12% | 96% (active) | 90.5% (active) | 1 | 95% (active) | 73.7% (active) | 8 | 99% (active) | 99% (active) | – | – | – |
| C[N+](C)(C)c1nc(N)nc2c1ncn2C1OC(CO)C(O)C1O (stereo not given) | 9% | 15% | 29.5% | 12% | -11% | 6.5% | 9% | 3% | -40.6% | -20 | -2% | 70.3% (active) | 1 | -1% | -27.2% | 5% | 16% | 11% |
| O=Nc1c(-c2cccc([N+](=O)[O-])c2)nc2cnccn12 | 39% | 99% (active) | 97.7% (active) | 24% | 99% (active) | 98.5% (active) | 54% | 99% (active) | 95.7% (active) | 23 | 99% (active) | 99.3% (active) | 4 | 99% (active) | 99.7% (active) | 58% | 99% (active) | 97.5% (active) |
| Cc1c(CC=C(c2ccccc2)c2ccccc2)cccc1C[N+](C)(C)C | 95% (active) | 73% (active) | 90.7% (active) | 78% (active) | 34% | 62.8% | 99% (active) | 98% (active) | 99% (active) | 2 | 61% | 48.1% | 25 | 72% (active) | 80.2% (active) | 95% (active) | 98% (active) | 98.2% (active) |
| [N-]=[N+]=Nc1c(Cc2ccccc2)c(=O)oc2ccccc12 | 15% | 73% (active) | 65.3% | -8% | 58% | 73.9% (active) | 3% | 73% (active) | 75.7% (active) | 11 | 35% | 58.8% | -17 | 87% (active) | 77.7% (active) | -3% | 82% (active) | 66.9% |
